# Assay results from PubChem BioAssay AID720608 (Broad Institute, 2013).
# Results with a measured potency or affinity are listed apart. Inconclusive results are not listed. Calls of active or inactive are those of the source.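 Rule for the calls: active = compound whose fitted half-maximal concentration stays within twice the top dose, with falling signal, in all three exposure times; inconclusive = mixed calls across exposure times, weak flat curves, or poor fits; inactive = inactive at every exposure time, including opposite-direction effects.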
# Assay: SR lymphoma cell viability over time, late-stage follow-up, mechanism study for HRAS target identification, CellTiter-Glo ATP luminescence, 8-48 h, dry powder (AID 720608)
compound,measurement,value
Cc1onc(C(=O)N2CCN(C(c3ccncc3)c3ccncc3)CC2)c1[N+](=O)[O-],outcome,inactive
